Measured values taken from PubChem BioAssay.
Unmarked numbers belong to inactive results. Active and inactive are the calls of the source.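 How the source made its calls, unless noted: active means mean inhibition above 46.68%, the untreated control wells mean plus 3 SD; inactive means the rest.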

How the values were obtained:
[1] = molecular target: Nuclear receptor coactivator 3 (Homo sapiens) (UniProt Q9Y6Q9); test: SRC3 coactivator transcriptional activity inhibitors, confirmation, cell-based, luminescence, quadruplicate (AID 588792;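 active means mean inhibition over 43.08%, the solvent-only control mean plus 3 SD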;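 further: 0% = DMSO treated cells and 100% = gossypol at 36 µM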); conditions: HEK293 GAL4-SRC3 luciferase reporter, at 3.6 µM, active compounds read high
[2] = system: transactivating tegument protein VP16 (Human herpesvirus 1), Gal4-VP16 luciferase reporter; test: VP16 transactivation inhibitors, counter-screen for SRC3 inhibitor project, cell-based, luminescence, high throughput (AID 588794; in the data active means inhibition above about 30%); conditions: mammalian cells, VP16-driven luciferase reporter luminescence; at 3.6 µM; active compounds read high
[3] = molecular target: Nuclear receptor coactivator 1 (Homo sapiens) (UniProt Q15788); test: SRC1 coactivator transcriptional activity inhibitors, confirmation, cell-based, luminescence, quadruplicate (AID 588820); conditions: HEK293 GAL4-SRC1 luciferase reporter, at 3.6 µM, active compounds read high;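 further: 0% = DMSO wells and 100% = gossypol 36 µM treated wells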
[4] = VP16 transactivation inhibitors, counter-screen for SRC1 inhibitor project, cell-based, luminescence, high throughput (AID 588824; in the data active means inhibition above about 25%); conditions: cell-based VP16 transactivation luciferase luminescence; at 3.6 µM; active compounds read high

Sequence of Nuclear receptor coactivator 3 (Homo sapiens) (Q9Y6Q9 whole entry, looked up, the tested form may be a part): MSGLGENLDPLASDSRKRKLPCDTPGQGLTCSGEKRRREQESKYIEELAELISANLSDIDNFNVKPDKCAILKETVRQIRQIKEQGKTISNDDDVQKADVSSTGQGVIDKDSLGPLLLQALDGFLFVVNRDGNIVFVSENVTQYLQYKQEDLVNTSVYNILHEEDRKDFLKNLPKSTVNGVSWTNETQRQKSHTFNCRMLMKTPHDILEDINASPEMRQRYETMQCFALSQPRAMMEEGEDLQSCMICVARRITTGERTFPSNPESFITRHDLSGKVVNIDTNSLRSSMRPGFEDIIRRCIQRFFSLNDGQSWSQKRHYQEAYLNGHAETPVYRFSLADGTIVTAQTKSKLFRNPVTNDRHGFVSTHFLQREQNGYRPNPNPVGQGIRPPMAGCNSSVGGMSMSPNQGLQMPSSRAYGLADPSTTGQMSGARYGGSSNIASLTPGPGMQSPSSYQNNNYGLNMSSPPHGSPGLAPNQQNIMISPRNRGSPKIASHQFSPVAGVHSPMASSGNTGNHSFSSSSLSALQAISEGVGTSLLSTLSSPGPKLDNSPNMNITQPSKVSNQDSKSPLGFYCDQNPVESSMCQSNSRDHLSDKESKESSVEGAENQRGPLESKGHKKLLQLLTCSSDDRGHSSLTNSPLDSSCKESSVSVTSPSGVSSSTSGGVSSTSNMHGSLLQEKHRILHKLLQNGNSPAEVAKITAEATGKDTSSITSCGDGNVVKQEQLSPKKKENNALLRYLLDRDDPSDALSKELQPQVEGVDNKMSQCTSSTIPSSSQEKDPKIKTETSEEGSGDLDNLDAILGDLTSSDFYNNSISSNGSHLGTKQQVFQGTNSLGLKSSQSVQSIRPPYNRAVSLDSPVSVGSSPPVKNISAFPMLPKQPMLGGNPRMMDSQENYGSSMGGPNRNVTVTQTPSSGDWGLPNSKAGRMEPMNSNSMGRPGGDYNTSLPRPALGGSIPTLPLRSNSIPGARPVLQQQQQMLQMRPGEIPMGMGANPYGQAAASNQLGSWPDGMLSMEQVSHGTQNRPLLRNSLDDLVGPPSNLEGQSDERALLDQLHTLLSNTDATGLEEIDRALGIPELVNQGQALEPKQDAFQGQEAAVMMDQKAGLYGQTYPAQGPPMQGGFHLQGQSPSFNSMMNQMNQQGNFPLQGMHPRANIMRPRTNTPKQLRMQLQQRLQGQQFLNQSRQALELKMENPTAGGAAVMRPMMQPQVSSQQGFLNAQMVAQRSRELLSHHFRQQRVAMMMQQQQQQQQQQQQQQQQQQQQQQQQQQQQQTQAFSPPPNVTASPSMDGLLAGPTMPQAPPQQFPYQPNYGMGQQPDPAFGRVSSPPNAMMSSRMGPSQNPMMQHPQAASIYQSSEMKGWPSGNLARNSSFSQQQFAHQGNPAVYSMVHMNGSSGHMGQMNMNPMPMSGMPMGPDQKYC
Sequence of Nuclear receptor coactivator 1 (Homo sapiens) (Q15788 whole entry, looked up, the tested form may be a part): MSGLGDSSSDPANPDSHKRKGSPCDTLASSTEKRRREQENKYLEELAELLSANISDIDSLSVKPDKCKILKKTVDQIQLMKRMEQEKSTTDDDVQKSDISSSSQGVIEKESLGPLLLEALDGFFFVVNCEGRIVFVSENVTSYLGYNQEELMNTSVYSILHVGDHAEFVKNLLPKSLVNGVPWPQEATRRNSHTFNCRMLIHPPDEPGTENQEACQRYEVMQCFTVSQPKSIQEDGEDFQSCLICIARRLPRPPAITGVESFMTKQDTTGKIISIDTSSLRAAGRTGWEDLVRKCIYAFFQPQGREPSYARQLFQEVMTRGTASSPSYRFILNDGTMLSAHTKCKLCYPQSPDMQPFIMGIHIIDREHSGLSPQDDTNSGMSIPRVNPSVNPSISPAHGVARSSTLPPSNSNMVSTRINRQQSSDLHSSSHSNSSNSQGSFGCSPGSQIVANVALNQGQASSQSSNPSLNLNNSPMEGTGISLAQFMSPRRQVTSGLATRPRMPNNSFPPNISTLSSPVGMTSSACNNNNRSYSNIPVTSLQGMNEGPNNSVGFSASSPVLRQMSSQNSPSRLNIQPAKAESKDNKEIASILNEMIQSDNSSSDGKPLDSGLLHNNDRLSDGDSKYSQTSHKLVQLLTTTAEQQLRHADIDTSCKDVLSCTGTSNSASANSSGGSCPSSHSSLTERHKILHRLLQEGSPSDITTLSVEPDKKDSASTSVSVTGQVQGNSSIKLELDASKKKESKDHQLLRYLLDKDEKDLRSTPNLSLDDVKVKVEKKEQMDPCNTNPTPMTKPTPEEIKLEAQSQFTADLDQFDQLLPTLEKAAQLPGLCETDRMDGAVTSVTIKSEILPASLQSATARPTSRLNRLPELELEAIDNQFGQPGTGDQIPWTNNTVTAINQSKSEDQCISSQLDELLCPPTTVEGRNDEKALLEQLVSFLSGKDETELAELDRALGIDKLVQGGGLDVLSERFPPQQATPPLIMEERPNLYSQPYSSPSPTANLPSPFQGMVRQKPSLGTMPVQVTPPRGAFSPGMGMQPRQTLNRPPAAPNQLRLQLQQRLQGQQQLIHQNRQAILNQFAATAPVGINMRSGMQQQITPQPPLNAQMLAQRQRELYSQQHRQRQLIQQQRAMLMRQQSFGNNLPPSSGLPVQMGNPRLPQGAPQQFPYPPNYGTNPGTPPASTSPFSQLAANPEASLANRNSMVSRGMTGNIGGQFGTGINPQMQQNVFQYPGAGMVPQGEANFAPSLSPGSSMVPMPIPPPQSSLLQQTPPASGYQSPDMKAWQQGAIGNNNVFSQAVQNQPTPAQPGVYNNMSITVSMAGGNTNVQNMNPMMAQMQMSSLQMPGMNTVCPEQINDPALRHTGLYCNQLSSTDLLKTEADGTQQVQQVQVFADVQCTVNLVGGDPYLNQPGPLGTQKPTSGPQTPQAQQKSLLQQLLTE

Compound	inhibition [1]	inhibition [2]	inhibition [3]	inhibition [4]
O=S(=O)(/C(=C\c1ccc(C(F)(F)F)cc1)c1nc2ccccc2[nH]1)c1ccccc1	69.8% (active)	25.6%	-29.1%	42.4% (active)
NC(=S)N/N=C1\CCSc2ccc(Cl)cc21	39.3%	22.9%	6.53%	16.1%
O=C(NC1CCCCCCC1)C1c2ccccc2C(=O)N1Cc1cccs1 (stereo unspecified)	5.02%	14.6%	4.81%	9.14%
Cn1c(=O)c2c(nc(Oc3ccc4ccccc4c3)n2C)n(C)c1=O	47.5% (active)	39.4% (active)	53.3% (active)	34.7% (active)
Cc1nc(N)nc(N)c1-c1ccc(Cl)c(Cl)c1	58.5% (active)	24.5%	54.2% (active)	33.6% (active)
Cc1nc2c(-c3ccc(Cl)cc3)c(C)[nH]n2c(=O)c1Cc1ccccc1	24.1%	29.3%	24.5%	22.1%
COc1ccc(-c2c[n+]3c(n2-c2ccccc2)SCC3)cc1	17.9%	14.3%	11.1%	21%
CCN(CC)c1ccc2cc(NC(=O)CCC(=O)O)c(=O)oc2c1	68.4% (active)	42.9% (active)	44.2%	39.2% (active)
COc1cc(C(=O)OCC(=O)Nc2sccc2C(N)=O)cc(OC)c1OC	42.7%	10.3%	-42.7%	5.18%
Cn1c(Sc2ccc(Cl)cc2)c(C=O)c2ccccc21	52.3% (active)	43.6% (active)	60% (active)	37% (active)
O=c1[nH]c(=O)n([C@H]2C[C@H](O)[C@@H](CO)O2)cc1F	60.6% (active)	31% (active)	46%	35.4% (active)
CN(C)C=Nc1c(C(=O)c2ccccc2)sc2nccc(N(C)C)c12	20.3%	16.3%	30.8%	16.9%
CCOc1cc(C(N)=O)cc(Br)c1OCC	37.3%	22.4%	43.4%	21.6%
COc1cc(/C=C/C(=O)Nc2ccc(OC)c(S(=O)(=O)N3CCOCC3)c2)ccc1OCC#N	12.1%	32.6% (active)	19.1%	40.3% (active)
COC(=O)c1cc2c(n1S(=O)(=O)c1ccc(C)cc1)C(=O)C(=O)c1[nH]cc(C(=O)OCc3ccccc3)c1-2	96.9% (active)	93.6% (active)	81.9% (active)	93.2% (active)
Cc1cccc(C)c1-c1ccc(CN2C(CC(C)C)C(=O)N(Cc3cn(CC4CCCCC4)nn3)CCS2(=O)=O)cc1 (stereo unspecified)	21.1%	21.2%	24.4%	22.6%
Cc1[nH]ccc2cc3nc4ccccc4c3cc12	13.9%	36.2% (active)	31.7%	39.4% (active)
COc1cc2oc(=O)cc(-c3ccc(-c4ccc(CO)cc4)cc3)c2c(OC)c1OC	45.9% (active)	28.3%	32.9%	32.5% (active)
Cc1cc(=O)[nH]c(Nc2cccc(C(F)(F)F)c2)n1	38.8%	34.2% (active)	49.4% (active)	27% (active)
CC(C)(C)n1ncc2c(=O)n(CC(=O)OCc3ccccc3)cnc21	31.6%	17%	-21.8%	-23.3%
O=C(NC(=S)Nc1ccc(N2CCN(C(=O)c3ccccc3)CC2)cc1)c1cccs1	25.8%	23.8%	16%	14.3%
CCCCC(=O)NC(c1cccs1)c1cc(Cl)c2cccnc2c1O (stereo unspecified)	44.5% (active)	40.6% (active)	27.5%	49.9% (active)
Nc1ncnc(NCc2ccccc2)c1[N+](=O)[O-]	38.8%	26.7%	38.1%	42.4% (active)
CCN(CC)c1ncnc2ccc(Br)cc12	48.3% (active)	31.9% (active)	45.9%	36% (active)
CCCCC(=O)NC(c1ccc(N(C)C)cc1)c1ccc2cccnc2c1O (stereo unspecified)	58.5% (active)	43.9% (active)	48% (active)	55.9% (active)
Cn1c(/C(C#N)=C/c2ccc(-c3ccc(S(N)(=O)=O)cc3)o2)nc2ccccc21	27.9%	27.3%	-4.53%	28.9% (active)
CN(C)c1ccc(CNC(=O)CCNS(=O)(=O)c2cc(Br)cnc2N)cc1	31.5%	19.3%	8.5%	20.7%

Compound	inhibition [1]	inhibition [2]	inhibition [3]	inhibition [4]
CCCN(CCC)c1nc(-c2ccccn2)nc2ccccc12	80% (active)	35.2% (active)	30.2%	29.9% (active)
CC(C)CC(=O)/C(=C\c1ccc(Cl)cc1Cl)n1cncn1	60.2% (active)	48.8% (active)	14.1%	55.6% (active)
Cn1c(=N)n(CC(=O)c2ccc(Cl)c(Cl)c2)c2ccccc21	-33.3%	-30.2%	-189%	-61.4%
C#CCN(C[C@@H]1[C@@H](OC(=O)NCCCCCC)[C@@H](OC(=O)NCCCCCC)Cn2c(=O)ccc(=O)n21)S(=O)(=O)c1ccc(C)cc1	23.3%	31.7% (active)	23.8%	33.4% (active)
CN(Cc1c(C(=O)N/N=C/c2ccccc2O)nnn1-c1nonc1N)C1CCCCC1	66.8% (active)	46.5% (active)	59.7% (active)	59.8% (active)
O=C(c1ccncc1)N(Cc1cc2ccccc2[nH]c1=O)C1CCCCC1	40.7%	23.2%	42.2%	23.1%
COc1cc(C(=O)N/N=C(\c2ccccc2)c2ccccn2)cc(OC)c1OC	32.9%	23.2%	28.5%	21.9%
O=[N+]([O-])c1ccc(O)c(/C=N/Nc2ccc(Cl)nn2)c1	87.2% (active)	83.6% (active)	73.1% (active)	82.2% (active)
CCN(CC)S(=O)(=O)c1cccc(NC(=O)COC(=O)c2[nH]c(C)c(C(C)=O)c2C)c1	20%	42.5% (active)	6.19%	42.8% (active)
COC(=O)c1cc(N/C(N)=N/c2nc(C)cc(C)n2)cc(C(=O)OC)c1	27.3%	55.4% (active)	48.2% (active)	52% (active)
NC(=S)NN=Cc1nccc2c(N)cccc12	72.3% (active)	17.2%	47.8% (active)	8.49%
CCCc1c(C)nc2ccccc2c1SCCC#N	29.6%	29%	39.6%	25.5% (active)
Cc1cccc(/C=N/Nc2ccc3ccccc3n2)c1	16.1%	-21.2%	-80.5%	-55%
O=C(Nc1nc(-c2ccccc2)cs1)C1CCCN(S(=O)(=O)c2ccccc2)C1 (stereo unspecified)	-1.67%	16.4%	-23.1%	22.9%
C(=Cc1cnc2ccccc2n1)c1ccc2c(c1)OCO2	58.3% (active)	25.1%	-41.3%	21.3%
COc1ccc2cc3c(N)nn(C(=O)c4ccc(F)cc4)c3nc2c1	69.8% (active)	36.1% (active)	56.7% (active)	36.3% (active)
Cc1cc(C)c2c(N)c3ccccc3nc2n1	15.2%	54.6% (active)	3.44%	53.4% (active)
Cc1ccc(NC(=O)NC2CC(=O)N(c3ccc4c(c3)OCCO4)C2)cc1C (stereo unspecified)	41.9%	33.8% (active)	46%	20.9%
OC1c2cc(Br)ccc2N=C2CCCN21 (stereo unspecified)	44.3% (active)	37.3% (active)	37%	30.1% (active)
N#CC(c1ccc(Cl)cc1)c1ccc2c(C(F)(F)F)cc(C(F)(F)F)nc2n1 (stereo unspecified)	62% (active)	85.7% (active)	32%	83.3% (active)
Oc1ccc(Nc2nc(N3CCCC3)c3ccccc3n2)cc1	25.6%	42.7% (active)	34%	40.2% (active)
COc1ccc(-c2cnc(N)nc2-c2ccc(OC)cc2O)cc1	22.5%	13.7%	29.7%	18.4%
O=C(COc1ccccc1O)NNc1ccccc1	11.6%	24%	-12.2%	29.2% (active)
Nc1nc(=O)n(C2OC(CO)C(O)C2O)cc1F (stereo unspecified)	13.6%	31.5% (active)	40.1%	38.9% (active)
N=c1c2c(-c3ccccc3)c(-c3ccccc3)n(Cc3ccco3)c2ncn1CCCO	26.8%	52.6% (active)	36.9%	51.3% (active)
c1cncc(CNc2ncnc3ccc(-c4ccoc4)cc23)c1	75.2% (active)	42.8% (active)	66% (active)	47.8% (active)
Cc1ccc(C2CC(C(F)(F)F)n3nc(C(=O)NCc4c(C)nn(C)c4C)c(Cl)c3N2)cc1 (stereo unspecified)	7.71%	15.1%	-7%	10.9%
